Inconclusive results are not listed. Values without a mark were called inactive.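 How the source made its calls: active means viability at or below 27.92% in each of two runs, the all-compound median minus 4 SD; inconclusive means no clear call, values can overlap the other calls; inactive means the rest.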

This assay can be described thus: growth suppression of PTEN-deleted HCT116, pilot screen, cell-based, HCT116 clonal line, CellTiter-Glo (AID 824).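 Further: 0% = 20 µM Hyamine control and 100% = vehicle cell control.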 The conditions noted are these: 60 h, at 10 µM, hits give low values. A general note: Cellular ATP, detected with luciferase, serves as a proxy for viable cell number.
Turning to `CCOc1ccc(OCC)c(Nc2cc(C)nc3nc(C)nn23)c1`, the viability was 46.6%.

For `O=C(Cn1cc2c(n1)CCCC2)NCCCN1CCN(C2CCCCC2)CC1`, the viability is 93.1%.

Consider `Cc1ccc(CN2CCN(CC(=O)N3CCC(C(N)=O)CC3)C2=O)cc1`, for which the viability was 101%.

`O=C(c1ccc(CS(=O)(=O)c2ccc(Br)cc2)o1)N1CCN(C2CCCCC2)CC1`: the viability was 95.8%.

Turning to `CCN(CC)C(=O)CCCOc1ccc(Cl)cc1Cl`, the viability is 83.9%.

On to `O=C(O)c1ccc(NS(=O)(=O)c2cc(Cl)ccc2Cl)cc1`, for which the viability is 95.3%.

Turning to `S=c1[nH]nc(CSc2nc3ccccc3s2)o1`, the viability was 99.1%.

For `CCn1c(=O)cc(OCC(=O)N2CCc3ccccc32)c2ccccc21`, the viability was 89.9%.

In the case of `COC(=O)c1c(C)nn(-c2ccccc2)c1N`, the viability was 98.5%.

Regarding `Fc1ccc(CN2CCCCCCC2)cc1F`, the viability is 95.7%.

For `COc1ccccc1NC(=O)C1CCCN(S(=O)(=O)c2cnc[nH]2)C1` (stereo not drawn), the viability is 95.5%.

As for `O=C(/C=N/O)Nc1ccccc1C(=O)O`, the viability is 98.5%.

With `O=C(NC(C(=O)c1ccccc1)N1CCOCC1)c1ccccc1` (stereo not drawn), the viability is 101%.

Consider `COc1ccc(S(=O)(=O)N2CCN(C)CC2)c2ccccc12`, for which the viability is 91.3%.

On to `CCOc1cccc(NC(=O)Cc2cccs2)c1`, for which the viability is 84.6%.

With `CCSc1nnc2c(n1)OC1(CCCC1)Nc1ccccc1-2`, the viability is 93.5%.

As for `COc1ccc2c(c1)OC1(C)CC2C(C(=O)c2ccccc2OC)C(=O)N1` (stereo not drawn), the viability was 67%.

Take `O=C(NC1CCCCCC1)C1CCCN1S(=O)(=O)c1cccc2cccnc12` (stereo not drawn): the viability was 92.1%.

One may read the viability as a read-out of living cells in per cent, often relative to untreated cells.
